Measured values as given in PubChem BioAssay (NCATS).
Results filed as inconclusive are left out. A number with no mark means an inactive call. Active and inactive are the calls of the source. Calls follow the shape of the dose curve; as a rule, active = well fitted inhibition curve with a large enough effect; inconclusive = small, poorly fitted or top-dose-only effect; inactive = no such curve, though single readings can be large or run the other way.

Target: Retinaldehyde dehydrogenase 3 (Homo sapiens) (UniProt P47895)
Assay: qHTS for Inhibitors of the Aldehyde Dehydrogenase Family (ALDH1A3) Confirmatory screens (AID 2061311); also: nearly all actives have a fitted effect of over 60% in size
Details: ALDH inhibition qHTS; series mostly up to 46 µM; activity change, negative = inhibition: at the top concentration
% is scaled to controls: 0 for no effect and ±100 for the full control effect; potency is read from the fitted curve at half-maximal effect.

| Compound | activity change, negative = inhibition | Potency | outcome |
| --- | --- | --- | --- |
| CC(=O)c1c(C)n(-c2ccc(C)cc2)c2ccc(OC(=O)COc3ccccc3)cc12 | 4.37% | – | – |
| Cc1ccc2nc3sc(C(=O)NC4CCC(O)CC4)cc3cc2c1 (stereo not given) | – | 20.1 µM (active) | – |
| CCOC(=O)c1c(C)n(-c2ccccc2)c2ccc(OC(=O)c3ccccc3)cc12 | 5.81% | – | – |
| O=C(CCC1CCCN(S(=O)(=O)c2ccccc2F)C1)NCCCN1CCOCC1 (stereo not given) | – | – | inactive |
| COc1cccc(S(=O)(=O)NC2CCN(C#N)C2)c1 (stereo not given) | – | – | inactive |
| Nc1cc(S(=O)(=O)N2CCN(S(=O)(=O)c3ccc4c(c3)OCCO4)CC2)ccn1 | -14.1% [at 0.022 µM] | – | – |
| Cc1cc(NS(=O)(=O)c2ccc(Nc3nc(-c4ccc(C)c(C)c4)cs3)cc2)no1 | -16% | – | – |
| Cc1ccc(S(=O)(=O)Nc2cnccc2C(=O)Nc2nc(-c3ccco3)cs2)cc1 | – | 7.12 µM (active) | – |
| COc1ccc(-n2c(C)c(C(C)=O)c3cc(OC(=O)COc4ccccc4)ccc32)cc1 | 5.52% | – | – |
| COc1ccc(-c2nc(CCNC(=O)c3c(F)cccc3Cl)cs2)cc1 | – | – | inactive |
| Cc1ccc(C(=O)NCC(c2ccc3c(c2)OCO3)N2CCN(c3ccc(F)cc3)CC2)cc1 (stereo not given) | 4.67% | – | – |
| CC(=O)Nc1cccc(OCc2cccc(C3Nc4ccccc4C(=O)N3Cc3ccco3)c2)c1 (stereo not given) | – | 10 µM (active) | – |
| CSCCC(NS(=O)(=O)c1ccc2c(c1)oc(=O)n2C)C(=O)N1CCN(c2ccc(C(C)=O)cc2)CC1 (stereo not given) | -7.18% | – | – |
| Cc1ccc(CNc2ncnc3ccc(-c4ccc([C@@H](C)O)o4)cc23)o1 | – | 12.7 µM (active) | – |
| N#Cc1ccc(-c2ccc(CNc3ccc(N4CCOCC4)cc3)cn2)cc1 | – | 12.7 µM (active) | – |
| COc1ccc2c(c1)c(C(=O)CN(C)C)c(C)n2C | 1.06% | – | – |
| Cc1cc(C)cc(-c2ccc(C=O)cc2)c1 | 40.8% [at 85.7 µM] | – | – |
| N#CNC(=O)c1ccc(-n2cccc2/C=C2\NC(=O)N(CC(=O)Nc3ccc(F)cc3)C2=O)cc1 | -19.3% | – | – |
| Cc1ccsc1CN(C)c1ncnc2ccc(-c3oc(-c4ccccc4)nc3C)cc12 | – | 14.1 µM (active) | – |
| Cc1ccc(-c2ccccc2C=O)c(C)c1 | 6.68% [at 99.6 µM] | – | – |

| Compound | activity change, negative = inhibition | Potency | outcome |
| --- | --- | --- | --- |
| COc1ccc(-c2nc3ccccc3c(=O)n2Cc2ccccc2)cc1CNc1ccc(NC(C)=O)cc1 | – | 11.3 µM (active) | – |
| Cc1cc(C)cc(-c2ccccc2C=O)c1 | 5.54% [at 85.7 µM] | – | – |
| COc1ccc(Cl)cc1C(=O)NCc1nnc2cc(-c3nc(C)no3)ccn12 | -7.9% | – | – |
| CCN(CC)CC(=O)c1c(C)n(C)c2ccc(OC)cc12 | 6.17% | – | – |
| CC(=O)c1c(C)n(-c2cccc(C)c2)c2ccc(OC(=O)COc3ccccc3)cc12 | -2.83% | – | – |
| Cc1ccc(CNc2ncnc3ccc(-c4oc(-c5ccccc5)nc4C)cc23)o1 | – | 22.5 µM (active) | – |
| O=C(Cc1ccc(F)cc1)Nc1cccc(-c2nc3cccnc3s2)c1 | -1.64% | – | – |
| CN1CCN(C(=O)c2cccc(-c3ccc(CNc4ccc(N5CCN(C(=O)OC(C)(C)C)CC5)cc4)o3)c2)CC1 | – | – | inactive |
| Cn1sc(=O)n(Cc2ccccc2)c1=O | – | 12.7 µM (active) | – |
| CC(=O)N1CCN(c2ccc(NCc3ccc(Br)o3)cc2)CC1 | – | 17.9 µM (active) | – |
| Oc1cc2c(cc1CN1CCN(c3ncccn3)CC1)OCO2 | – | 10.1 µM (active) | – |
| CC(=O)N1CCN(c2ccc(NCc3ccco3)cc2)CC1 | – | 10.1 µM (active) | – |
| Cc1ccc(-c2cccc(C=O)c2)c(C)c1 | -6.2% [at 85.7 µM] | – | – |
| CCn1cnc2c(Nc3ccc(CC(=O)N=C(N)N)cc3)nc(C#N)nc21 | -14.1% | – | – |
| Cc1cccc(-c2ccccc2C=O)c1 | 9.73% [at 85.7 µM] | – | – |
| Cc1oc(-c2ccccc2F)nc1CS(=O)(=O)CC(=O)N1CCN(c2cccc(C(F)(F)F)c2)CC1 | -15.6% | – | – |
| O=C1Cc2cc(S(=O)(=O)N3CCN(c4ccc(Cl)cc4)CC3)ccc2N1 | – | – | inactive [at 85.7 µM] |
| O=C(Nc1ncc(Cc2ccc(C(F)(F)F)cc2)s1)c1ccc(-c2ccccc2[N+](=O)[O-])o1 | – | 11.3 µM (active) | – |
| Cc1cccc(C(=O)NCc2nnc3cc(-c4nc(C)no4)ccn23)c1 | -8.31% | – | – |
| COc1cc(O)c(C(CC(=O)N2C[C@H](C)C[C@H](C)C2)c2ccc3c(c2)OCO3)c(OC)c1 (stereo not given in full) | -24.8% [at 85.7 µM] | – | – |
